The panel holds about 83,000 compounds, 20% with a hit somewhere; the sample as a whole holds those more often.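 Single-dose data. Exposure time 48 hours. Values below 10 considered active.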 Unmarked numbers belong to inactive results. Activity calls are given as the source filed them.

The text below walks through data of PubChem BioAssay (NCI).

Some test systems named below: NCI-H23 lung; NCI-H226 lung; HOP-62 NSCLC; NCI-H460 lung; HOP-92 NSCLC; NCI-H522 lung; A549/ATCC NSCLC; 786-0 renal; COLO 205 colon.
What all share (test): NCI-60 one-dose screen, 48 h (100 = growth as untreated, 0 = no growth, -100 = all killed)
Details in all cases: 10 µM

For the compound `O=C(Nc1cccc2c1CCCC2)c1cc2ccccc2cc1O`, the growth is 3.43% (active) in the experiment on NCI-H23 lung; 35.1% in the experiment with NCI-H226 lung; 69.9% in the experiment on HOP-62 NSCLC; 27.3% in the experiment on NCI-H460 lung; -20.6% (active) in the experiment with HOP-92 NSCLC; 18.8% with NCI-H522 lung. Moreover, the growth in the experiment with A549/ATCC NSCLC is 33.8%; in the experiment on 786-0 renal, 43.7%; with COLO 205 colon, 92.3%.

Turning to `Cc1cc(CSc2ccccc2C(=O)N2CC=C(c3ccccc3)CC2)on1`, the growth in the experiment on NCI-H23 lung is 89.4%; with NCI-H226 lung it was 88.4%; in the experiment on HOP-62 NSCLC, 92.2%; in the experiment on NCI-H460 lung, 100%; with HOP-92 NSCLC it was 93.4%; in the experiment on NCI-H522 lung, 75.3%. The figures for the growth in the experiment on A549/ATCC NSCLC, in the experiment with 786-0 renal and in the experiment with COLO 205 colon were 94.6%, 94.5% and 107%, respectively.

For the compound `CCN(CC)CCCC(C)Nc1c2ccc(Cl)cc2nc2ccc(OC)cc12` (stereo not drawn), the growth in the experiment with NCI-H23 lung is 44.7%; in the experiment on NCI-H226 lung, 36.7%; with HOP-62 NSCLC, 3.18% (active); in the experiment with NCI-H460 lung, 2.49% (active); in the experiment on HOP-92 NSCLC, 27.7%; in the experiment with NCI-H522 lung it was 21.1%. Further, the figures for the growth in the experiment on A549/ATCC NSCLC, in the experiment on 786-0 renal and in the experiment on COLO 205 colon were 17.1%, 25.6% and -71.9% (active), respectively.

On to `CCOC(=O)CC(S(=O)(=O)c1ccccc1)S(=O)(=O)c1ccccc1`, for which the growth was 98.3% in the experiment on NCI-H23 lung; 95.7% in the experiment on NCI-H226 lung; 109% with HOP-62 NSCLC; 103% in the experiment on NCI-H460 lung; 89.7% with HOP-92 NSCLC; -11.9% (active) with NCI-H522 lung. Besides, the results for the growth with A549/ATCC NSCLC, in the experiment on 786-0 renal and in the experiment on COLO 205 colon were 95.3%, 115% and -87.1% (active), respectively.

With `O=C(NCCNC(=O)c1ccc(F)cc1)Nc1ccc(-n2cc(-c3ccncc3)c(-c3ccc(Cl)c(O)c3)n2)cc1`, the growth is 6.86% (active) in the experiment on NCI-H23 lung; 24.2% with NCI-H226 lung; 22.9% in the experiment with HOP-62 NSCLC; -0.482% (active) with NCI-H460 lung; -19% (active) with HOP-92 NSCLC; -29.2% (active) in the experiment on NCI-H522 lung. For the same compound, the growth with A549/ATCC NSCLC was 12.4%; with 786-0 renal it was -11.1% (active); in the experiment on COLO 205 colon it was -80.8% (active).

Regarding `CC(=O)N[C@H](C(=O)N[C@@H](CCCNC(=N)N)C(=O)N[C@@H](CCCCN)C(=O)N[C@@H](CCCNC(=N)N)C(=O)NC(C(=O)N[C@@H](CC(C)C)C(=O)N[C@@H](CCCNC(=N)N)C(=O)N[C@@]1(C)CCC/C=C\CCC[C@@](C)(C(=O)N[C@@H](CCCNC(=N)N)C(=O)N[C@@H](CCC(=O)O)C(=O)N[C@@H](CC(C)C)C(=O)N[C@H](C(=O)N[C@@H](CCC(=O)O)C(N)=O)C(C)C)NC(=O)[C@H](CCC(N)=O)NC(=O)[C@H](CC(C)C)NC(=O)[C@H](CC(C)C)NC1=O)[C@@H](C)O)C(C)C` (stereo partly drawn), the growth in the experiment with NCI-H23 lung was -34.6% (active); with NCI-H226 lung, 7.17% (active); in the experiment on HOP-62 NSCLC, -43.1% (active); with NCI-H460 lung, -63.6% (active); in the experiment on HOP-92 NSCLC it was -76% (active); with NCI-H522 lung, 36.5%. In addition, the values for the growth in the experiment on A549/ATCC NSCLC, with 786-0 renal and in the experiment on COLO 205 colon were 27.8%, -85.6% (active) and -53% (active), respectively.

Consider `COc1ccc(N=Nc2cc(OC)c(OC)c(OC)c2)cc1`, for which the growth is 77.3% with NCI-H23 lung; 92.4% with NCI-H226 lung; 66.9% in the experiment on HOP-62 NSCLC; 87.5% in the experiment on NCI-H460 lung; 79.4% in the experiment on HOP-92 NSCLC; 57% with NCI-H522 lung. Also, the growth in the experiment with A549/ATCC NSCLC was 73%; in the experiment on 786-0 renal it was 98.2%; in the experiment on COLO 205 colon, 87.2%.

`CNC(=O)c1cn2c3c(c(N4CCN(C)CC4)c(F)cc3c1=O)OC[C@@H]2C`: the growth is 96.3% with NCI-H23 lung; 93% with NCI-H226 lung; 94.5% with HOP-62 NSCLC; 103% in the experiment on NCI-H460 lung; 98.5% in the experiment on HOP-92 NSCLC; 90.4% in the experiment on NCI-H522 lung. For the same compound, the results for the growth in the experiment with A549/ATCC NSCLC, with 786-0 renal and in the experiment on COLO 205 colon were 95.7%, 96.2% and 110%, respectively.

Regarding `O=C(O)c1ccc(-n2cc(CNc3ccc(Oc4ccccc4)cc3)c(-c3ccccc3)n2)cc1`, the growth in the experiment on NCI-H23 lung is 81.1%; in the experiment with NCI-H226 lung, 99.3%; with HOP-62 NSCLC it was 122%; with NCI-H460 lung, 90.2%; in the experiment with HOP-92 NSCLC, 89%; with NCI-H522 lung, 84.4%. In addition, the growth is 76.5% in the experiment with A549/ATCC NSCLC, 90.6% with 786-0 renal and 101% in the experiment on COLO 205 colon.

Turning to `NC(CSC(c1ccccc1)(c1ccccc1)c1cccc2ccccc12)C(=O)O` (stereo not drawn), the growth in the experiment with NCI-H23 lung is 94.2%; with NCI-H226 lung, 96.6%; with HOP-62 NSCLC, 104%; with NCI-H460 lung it was 98.8%; with HOP-92 NSCLC, 81.6%; in the experiment on NCI-H522 lung, 104%. The results for the growth with A549/ATCC NSCLC, in the experiment on 786-0 renal and in the experiment with COLO 205 colon were 92.7%, 98.2% and 108%, respectively.

Regarding `Cc1cc(=O)n2nnc3cc(C(F)(F)F)ccc3n12`, the growth with NCI-H23 lung was 101%; in the experiment on NCI-H226 lung it was 115%; in the experiment on HOP-62 NSCLC it was 117%; with NCI-H460 lung, 114%; in the experiment with HOP-92 NSCLC, 93.9%; in the experiment with NCI-H522 lung, 97.4%. Moreover, the growth in the experiment with A549/ATCC NSCLC is 105%; with 786-0 renal it was 104%; with COLO 205 colon it was 108%.

Consider `COc1ccc(-c2onc(N)c2-c2cc(OC)c3c(c2)OCO3)cc1`, for which the growth was 44% in the experiment on NCI-H23 lung; 77% in the experiment with NCI-H226 lung; 29.4% in the experiment with HOP-62 NSCLC; 14.9% in the experiment with NCI-H460 lung; 63.9% with HOP-92 NSCLC; 9.81% (active) in the experiment with NCI-H522 lung. For the same compound, the growth was 32.2% in the experiment on A549/ATCC NSCLC, 47.2% in the experiment on 786-0 renal and 12.4% with COLO 205 colon.
